PubChem BioAssay (EPA / NIEHS)
Values joined by “and” are separate entries in the source; they are usually repeats but may differ in a detail not shown here. Identical values can stand only once. More than one record can exist for a structure, and the calls need not agree. Active and inactive are the calls of the source. How the source made its calls: active means hit-call score of the fitted dose curve at least 0.9, where 1 is the maximum; inactive means score below 0.9.

Test system: not listed separately
Test: ATG_Ets_CIS: Attagene CIS-FACTORIAL HepG2 Assay for human Erythroblast Transformation Specific (ETS) (AID 2282941)
Conditions: HepG2 ETS cis-reporter transcription, actives raise or lower the signal
Method in brief: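 Endogenous transcription factor activity read as reporter mRNA via RT-PCR and capillary electrophoresis, with gain or loss fitted bidirectionally against DMSO. Human HepG2 liver cells, transiently transfected CIS reporter constructs, 24 h exposure.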

Row | Structure (SMILES) | outcome | AC50
1 | C[Si](C)(C)C(F)(F)C(F)(F)C(F)(F)F | inactive | –
2 | CCN(CC)C(=S)SSC(=S)N(CC)CC | – | 158 µM (active)
3 | CCc1cccc(CC)c1N | inactive | –
4 | Cc1cccc(O)c1C | inactive | –
5 | OCCOCCOCCO | inactive | –
6 | O=C1CN(N=Cc2ccc([N+](=O)[O-])o2)C(=O)N1 | inactive | –
7 | FC(F)(F)COC(OCC(F)(F)F)OCC(F)(F)F | inactive | –
8 | O=C(Cl)C(F)(F)C(F)(F)C(F)(F)C(=O)Cl | inactive | –
9 | NC(N)=O | inactive | –
10 | S=P(N1CC1)(N1CC1)N1CC1 | inactive | –
11 | CCCCC(CC)C(=O)OCCOCCOCCOC(=O)C(CC)CCCC (stereo not given) | inactive | –
12 | CC(C)c1nnc2ccc(-c3ocnc3-c3cc(F)ccc3F)cn12 | inactive | –
13 | CCCCCCCC1CCC(=O)O1 (stereo not given) | inactive | –
14 | NCC(F)(F)C(F)(F)C(F)(F)C(F)(F)F | inactive | –
15 | CCCCCCCCCCCCCCO | – | 159 µM (active)
16 | CCCCCCCCCC | inactive | –
17 | OC(O)(C(F)C(O)(O)C(F)(F)F)C(F)(F)F | inactive | –
18 | O=C(N[C@H](CO)[C@H](O)c1ccc([N+](=O)[O-])cc1)C(Cl)Cl | inactive | –
19 | OCCC(F)(F)C(F)(F)C(F)(F)C(F)(F)F | inactive | –

Biological target: Hepatocyte nuclear factor 3-beta (Homo sapiens) (UniProt Q9Y261)
Sequence (Q9Y261 whole entry, looked up): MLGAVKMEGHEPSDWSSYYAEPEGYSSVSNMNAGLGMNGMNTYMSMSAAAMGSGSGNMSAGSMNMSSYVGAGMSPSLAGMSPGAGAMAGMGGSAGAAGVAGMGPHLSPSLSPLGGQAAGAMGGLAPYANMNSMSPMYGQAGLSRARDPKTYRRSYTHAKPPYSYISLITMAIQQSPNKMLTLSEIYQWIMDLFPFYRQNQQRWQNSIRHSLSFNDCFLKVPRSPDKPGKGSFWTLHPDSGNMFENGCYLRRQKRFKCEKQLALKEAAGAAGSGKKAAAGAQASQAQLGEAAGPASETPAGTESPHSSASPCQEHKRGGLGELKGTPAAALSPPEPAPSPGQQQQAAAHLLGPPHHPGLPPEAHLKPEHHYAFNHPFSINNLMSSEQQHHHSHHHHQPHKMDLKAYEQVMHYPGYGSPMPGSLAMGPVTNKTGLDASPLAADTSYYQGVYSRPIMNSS
Test: ATG_FoxA2_CIS: Attagene CIS-FACTORIAL HepG2 Assay for human Forkhead box A2 (FOXA2) (AID 2282942)
Conditions: HepG2 cis-reporter transcription factor activity, 24 h; actives raise or lower the signal
Method in brief: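 Reporter transcript induction is measured by fluorescence after capillary electrophoresis of RT-PCR products from HepG2 cells exposed 24 h. Cis-regulated reporter units report endogenous factor activity; curves fitted both directions against DMSO.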

Row | Structure (SMILES) | outcome | AC50
20 | C[Si](C)(C)C(F)(F)C(F)(F)C(F)(F)F | inactive | –
21 | FC(F)C(F)(F)COCC1CO1 (stereo not given) | inactive | –
22 | CCOC(N)=O | inactive | –
23 | CCc1cccc(CC)c1N | inactive | –
24 | Cc1cccc(O)c1C | inactive | –
25 | C[C@]12C=CC(=O)C=C1CC[C@H]1[C@@H]3C[C@@H](O)[C@](O)(C(=O)CO)[C@@]3(C)C[C@H](O)[C@@]12F | inactive | –
26 | OCCOCCOCCO | inactive | –
27 | Cc1nc(-c2ccccn2)ncc1C(=O)Nn1cc(C)c2cc(F)ccc21 | inactive | –
28 | O=S(=O)(O)CCC(F)(F)C(F)(F)C(F)(F)C(F)(F)C(F)(F)C(F)(F)F | inactive | –
29 | O=C1CN(N=Cc2ccc([N+](=O)[O-])o2)C(=O)N1 | inactive | –
30 | FC(F)(F)COC(OCC(F)(F)F)OCC(F)(F)F | inactive | –
31 | FC(F)(F)C(F)(F)C(F)(F)C(F)(F)C(F)(F)C(F)(F)I | inactive | –
32 | O=C(O)CO | inactive | –
33 | O=C(Cl)C(F)(F)C(F)(F)C(F)(F)C(=O)Cl | inactive | –
34 | NC(N)=O | inactive | –
35 | OCc1c[nH]c2ccccc12 | inactive | 1.72 µM (active) and 512 nM (active) and 1.85 µM (active)
36 | S=P(N1CC1)(N1CC1)N1CC1 | inactive | –
37 | CCCCC(CC)C(=O)OCCOCCOCCOC(=O)C(CC)CCCC (stereo not given) | inactive | –
38 | CC(C)c1nnc2ccc(-c3ocnc3-c3cc(F)ccc3F)cn12 | inactive | –
39 | CCCCCCCC1CCC(=O)O1 (stereo not given) | inactive | –
40 | NCC(F)(F)C(F)(F)C(F)(F)C(F)(F)F | inactive | –
41 | CCCCCCCCCCCCCCO | – | 138 µM (active)
42 | CCCCCCCCCC | inactive | –
43 | OC(O)(C(F)C(O)(O)C(F)(F)F)C(F)(F)F | inactive | –
44 | FC(F)=C(F)C(F)(F)C(F)(F)C(F)(F)C(F)(F)C(F)(F)C(F)(F)F | inactive | –
45 | O=C(N[C@H](CO)[C@H](O)c1ccc([N+](=O)[O-])cc1)C(Cl)Cl | inactive | –
46 | OCCC(F)(F)C(F)(F)C(F)(F)C(F)(F)F | inactive | –

Test system: not listed separately
Test: ATG_FoxO_CIS: Attagene CIS-FACTORIAL HepG2 Assay for human Forkhead box O (FoxO) (AID 2282943)
Conditions: HepG2 Attagene cis-reporter, FoxO element, mRNA; actives raise or lower the signal
Method in brief: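 Values reflect reporter mRNA induction or loss in HepG2 cells 24 h post-dosing, fitted bidirectionally with DMSO as negative control and baseline. Detection used RT-PCR and fluorescence capillary electrophoresis.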

Row | Structure (SMILES) | outcome | AC50
47 | C[Si](C)(C)C(F)(F)C(F)(F)C(F)(F)F | inactive | –
48 | FC(F)C(F)(F)COCC1CO1 (stereo not given) | inactive | –
49 | CCN(CC)C(=S)SSC(=S)N(CC)CC | – | 152 µM (active)
50 | CCOC(N)=O | inactive | –
51 | CCc1cccc(CC)c1N | inactive | –
52 | Cc1cccc(O)c1C | inactive | –
53 | C[C@]12C=CC(=O)C=C1CC[C@H]1[C@@H]3C[C@@H](O)[C@](O)(C(=O)CO)[C@@]3(C)C[C@H](O)[C@@]12F | inactive | –
54 | OCCOCCOCCO | inactive | –
55 | Cc1nc(-c2ccccn2)ncc1C(=O)Nn1cc(C)c2cc(F)ccc21 | inactive | –
56 | O=S(=O)(O)CCC(F)(F)C(F)(F)C(F)(F)C(F)(F)C(F)(F)C(F)(F)F | inactive | –
57 | O=C1CN(N=Cc2ccc([N+](=O)[O-])o2)C(=O)N1 | inactive | –
58 | FC(F)(F)COC(OCC(F)(F)F)OCC(F)(F)F | inactive | –
59 | FC(F)(F)C(F)(F)C(F)(F)C(F)(F)C(F)(F)C(F)(F)I | inactive | –
60 | O=C(O)CO | inactive | –
61 | O=C(Cl)C(F)(F)C(F)(F)C(F)(F)C(=O)Cl | inactive | –
62 | NC(N)=O | inactive | –
63 | OCc1c[nH]c2ccccc12 | inactive | –
64 | S=P(N1CC1)(N1CC1)N1CC1 | inactive | –
65 | CCCCC(CC)C(=O)OCCOCCOCCOC(=O)C(CC)CCCC (stereo not given) | inactive | –
66 | CC(C)c1nnc2ccc(-c3ocnc3-c3cc(F)ccc3F)cn12 | inactive | –
67 | CCCCCCCC1CCC(=O)O1 (stereo not given) | inactive | –
68 | NCC(F)(F)C(F)(F)C(F)(F)C(F)(F)F | inactive | –
69 | CCCCCCCCCCCCCCO | inactive | –
70 | CCCCCCCCCC | inactive | –
71 | OC(O)(C(F)C(O)(O)C(F)(F)F)C(F)(F)F | inactive | –
72 | FC(F)=C(F)C(F)(F)C(F)(F)C(F)(F)C(F)(F)C(F)(F)C(F)(F)F | inactive | –
73 | O=C(N[C@H](CO)[C@H](O)c1ccc([N+](=O)[O-])cc1)C(Cl)Cl | inactive | –
74 | OCCC(F)(F)C(F)(F)C(F)(F)C(F)(F)F | inactive | –
